PubChem BioAssay (EPA / NIEHS)
Inconclusive results are not listed. Activity calls are given as the source filed them. The calls were made as follows: active = hit-call score of the fitted dose curve at least 0.9, where 1 is the maximum; inconclusive = response in the unintended direction; inactive = score below 0.9.

Key:
[1] = TOX21_p53_BLA_p2_viability: Viability Assessment in the Tox21 HCT-116 p53 Agonism Beta-lactamase Assay, Phase 2 (AID 2283591);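 also: compound exposure lasted 16 h at 37 °C; actives lower the ATP signal meaning cytotoxicity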
Method in brief: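 HCT-116 p53-bla cells (4000/well) rested 5 h at 37C, then received compounds in DMSO (217-fold dilution) for 16 h at 37C, 5% CO2. After the CCF4 read, CellTiter-Glo was added; ATP luminescence was read after 30 min at room temperature.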

[2] = biological target: Cellular tumor antigen p53 (Homo sapiens) (UniProt P04637); assay: TOX21_p53_BLA_p2_ratio: Tox21 HCT-116 p53 Agonism Beta-lactamase Assay, Ratio, Phase 2 (AID 2283592)
Method in brief: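 Human colon HCT116 cells with an inducible p53 beta-lactamase reporter are exposed to test chemicals for 16 h at 37C. Reporter induction is read as the 460/530 nm emission ratio after CCF4-AM loading, normalized to DMSO.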

[3] = biological target: Cellular tumor antigen p53 (Homo sapiens) (UniProt P04637); assay: TOX21_p53_BLA_p3_ratio: Tox21 HCT-116 p53 Agonism Beta-lactamase Assay, Ratio, Phase 3 (AID 2283596)
Method in brief: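 HCT116 p53-bla cells (4000/well) given compound in DMSO (217-fold dilution) after 5 h, incubated 16 h at 37C. CCF4-AM substrate 2 h at room temperature; 460/530 nm emission ratio, gain fitted against DMSO.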

[4] = TOX21_p53_BLA_p5_viability: Viability Assessment in the Tox21 HCT-116 p53 Agonism Beta-lactamase Assay, Phase 5 (AID 2283600)
Method in brief: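 Seeded cells (4000/well) settle 5 h before compound addition. Plates then incubate 16 h at 37C, receive FRET substrate for 2 h, and finally CellTiter-Glo, with luminescence measured after a 30 min room-temperature incubation.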

[5] = biological target: Cellular tumor antigen p53 (Homo sapiens) (UniProt P04637); assay: TOX21_p53_BLA_p5_ratio: Tox21 HCT-116 p53 Agonism Beta-lactamase Assay, Ratio, Phase 5 (AID 2283599)
Method in brief: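 HCT-116 cells carrying a p53-inducible beta-lactamase reporter were seeded at 4000 cells/well and dosed after 5 h with compound in DMSO (217-fold dilution). After 16 h at 37C, CCF4-AM substrate was added for 2 h, and the 460/530 nm emission ratio was scored as gain-of-signal versus DMSO.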

[6] = biological target: Cellular tumor antigen p53 (Homo sapiens) (UniProt P04637); assay: TOX21_p53_BLA_p4_ratio: Tox21 HCT-116 p53 Agonism Beta-lactamase Assay, Ratio, Phase 4 (AID 2283601)
Method in brief: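 HCT116 cells carrying an inducible beta-lactamase reporter were plated at 4000 cells/well, rested 5 h, then exposed to compounds in DMSO (217-fold dilution) for 16 h at 37C. CCF4-AM substrate was loaded 2 h at room temperature; 460/530 nm emission ratio scored gain-of-signal versus DMSO.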

PGR (gene 5241) [7] = biological target: PGR (gene 5241) (UniProt P06401); assay: TOX21_PR_BLA_Followup_Antagonist_ratio: Tox21 HEK293 Progesterone Receptor (PR) Antagonism Beta-lactamase Follow-Up Assay, Ratio (AID 2283934)
Method in brief: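 HEK293T PR-UAS-bla, 2% CS-FBS; 6 hr plating, then cpd + R5020 (1 nM final), 16 hr 37C/5% CO2. B/G FRET substrate 2 h RT. Ratio ch2/ch1 vs DMSO; CellTiter-Glo viability multiplexed, autofluorescence checked.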

[8] = TOX21_PR_BLA_Followup_Agonist_viability: Viability Assessment in the Tox21 HEK293 Progesterone Receptor (PR) Agonism Beta-lactamase Follow-Up Assay (AID 2283935);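 also: signal loss means lower viability so actives are cytotoxic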
Method in brief: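 HEK293T PR-UAS-bla, 3,000 cells/well, 2% CS-FBS; 6 hr pre-incubation; cpd in DMSO, 16 hr 37C; LiveBLAzer 2 hr RT, then CellTiter-Glo 30 min RT, luminescence. Decrease = lost viability.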

[9] = TOX21_PR_BLA_Followup_Antagonist_viability: Viability Assessment in the Tox21 HEK293 Progesterone Receptor (PR) Antagonism Beta-lactamase Follow-Up Assay (AID 2283936);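 also: hits lower the luminescence signal meaning cytotoxicity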
Method in brief: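 PR-UAS-bla HEK293T cells (3,000/well, 2% charcoal-stripped FBS) given compound plus R5020 agonist, 16 h at 37C. CellTiter-Glo added after bla read, 30 min at room temperature; luminescence loss indicates cytotoxicity.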

PGR (gene 5241) [10] = biological target: PGR (gene 5241) (UniProt P06401); assay: TOX21_PR_LUC_Followup_Antagonist: Tox21 HEK293 Progesterone Receptor (PR) Antagonism Luciferase Follow-Up Assay (AID 2283938);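 also: curve fitted upward as signal gain over DMSO baseline despite antagonist label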
Method in brief: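 Luciferase reporter in HEK293-PR-A-luc cells: 16 h compound treatment at 37C, ONE-Glo luminescence detection, DMSO as negative control and baseline.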

[11] = TOX21_PR_LUC_Followup_Antagonist_viability: Viability Assessment in the Tox21 HEK293 Progesterone Receptor (PR) Antagonism Luciferase Follow-Up Assay (AID 2283940)
Method in brief: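 Multiplexed viability counter-screen: after 5 days in charcoal-stripped-FBS medium, HEK293-PR-A-luc cells are plated, pinned with DMSO-dissolved compounds for 16 h at 37C, and ATP content is quantified luminescently via CellTiter-Glo.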

[12] = TOX21_PR_LUC_Followup_Agonist_viability: Viability Assessment in the Tox21 HEK293 Progesterone Receptor (PR) Agonism Luciferase Follow-Up Assay (AID 2283941);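 also: loss of signal means cytotoxicity so actives lower viability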
Method in brief: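 Cells were kept 5 days in charcoal-stripped serum medium before plating HEK293-PR-A-luc at 3,000 cells/well. After 5 h they received DMSO-dissolved compound and incubated 16 h at 37C. Viability was taken from CellTiter-Glo ATP luminescence.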

Measured: AC50

Cellular tumor antigen p53 (Homo sapiens), sequence (P04637 whole entry, looked up): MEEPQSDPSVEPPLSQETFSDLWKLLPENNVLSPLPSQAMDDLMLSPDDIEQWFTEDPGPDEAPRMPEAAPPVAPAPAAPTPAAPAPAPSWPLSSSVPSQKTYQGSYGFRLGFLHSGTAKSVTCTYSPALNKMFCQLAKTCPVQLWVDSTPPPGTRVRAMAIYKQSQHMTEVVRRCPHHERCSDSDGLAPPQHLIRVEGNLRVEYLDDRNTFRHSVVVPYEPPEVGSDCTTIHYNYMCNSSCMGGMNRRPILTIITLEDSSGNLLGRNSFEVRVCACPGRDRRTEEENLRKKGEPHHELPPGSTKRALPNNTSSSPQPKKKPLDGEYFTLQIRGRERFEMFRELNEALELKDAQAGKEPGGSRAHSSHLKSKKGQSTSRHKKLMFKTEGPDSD
PGR (gene 5241), sequence (P06401 whole entry, looked up): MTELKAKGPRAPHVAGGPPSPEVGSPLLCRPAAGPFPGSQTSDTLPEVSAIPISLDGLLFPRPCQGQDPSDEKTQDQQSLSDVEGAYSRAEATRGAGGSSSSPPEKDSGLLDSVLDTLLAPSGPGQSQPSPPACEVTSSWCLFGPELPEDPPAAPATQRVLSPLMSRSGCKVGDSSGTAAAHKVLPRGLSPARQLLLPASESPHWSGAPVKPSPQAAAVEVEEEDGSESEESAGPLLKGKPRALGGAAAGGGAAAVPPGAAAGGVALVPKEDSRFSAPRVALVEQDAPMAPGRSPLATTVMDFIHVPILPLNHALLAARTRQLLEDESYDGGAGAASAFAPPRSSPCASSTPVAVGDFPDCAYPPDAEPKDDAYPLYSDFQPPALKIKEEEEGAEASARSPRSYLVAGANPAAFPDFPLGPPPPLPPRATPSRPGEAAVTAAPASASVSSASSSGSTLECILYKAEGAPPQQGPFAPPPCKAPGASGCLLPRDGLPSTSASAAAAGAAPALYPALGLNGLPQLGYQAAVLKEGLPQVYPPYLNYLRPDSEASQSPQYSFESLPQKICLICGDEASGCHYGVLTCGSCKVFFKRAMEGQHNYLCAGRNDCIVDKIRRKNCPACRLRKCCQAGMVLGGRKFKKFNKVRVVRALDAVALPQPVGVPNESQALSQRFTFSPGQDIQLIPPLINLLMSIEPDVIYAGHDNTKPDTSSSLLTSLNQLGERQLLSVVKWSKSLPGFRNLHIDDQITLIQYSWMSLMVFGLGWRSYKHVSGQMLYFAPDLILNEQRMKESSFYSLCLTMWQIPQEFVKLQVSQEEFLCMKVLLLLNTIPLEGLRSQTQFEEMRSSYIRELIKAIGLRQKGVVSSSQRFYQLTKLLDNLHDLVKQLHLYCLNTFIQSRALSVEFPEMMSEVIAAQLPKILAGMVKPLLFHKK

Cc1ccc(S(=O)(=O)NC2CCCCC2)cc1
inactive: [1] | [2] | [3] | [4]

N#Cc1c(N(CC(=O)O)CC(=O)O)sc(C(=O)O)c1CC(=O)O
inactive: [1] | [2] | [3] | [5] | [6]

O=C1c2ccccc2C(=O)C1c1ccc(Cl)cc1
inactive: [1] | [2] | [3] | [4]

CN(C)CCC[C@@]1(c2ccc(F)cc2)OCc2cc(C#N)ccc21
inactive: [1] | [2] | [3] | [5] | [6]

ON=C1CCCC1
inactive: [1] | [2] | [3] | [5] | [6]

CC(C)c1ccccc1
inactive: [1] | [2] | [3] | [5] | [6]

NC(=O)N[C@@H](CCC(=O)O)C(=O)O
inactive: [1] | [2] | [3] | [5] | [6]

CN(C)c1ccc(CCO)cc1
inactive: [1] | [2] | [3] | [5] | [6]

CN1CCC(=C2c3ccccc3C=Cc3ccccc32)CC1
inactive: [3] | [5] | [6]
active: [1] 39.3 µM | [2] 43.2 µM

CCN(Cc1ccncc1)C(=O)C(CO)c1ccccc1 (configuration not stated)
inactive: [1] | [2] | [3] | [4]

C[C@H](/C=C/[C@H](C)C(C)(C)O)[C@H]1CC[C@H]2/C(=C/C=C3C[C@@H](O)C[C@H](O)C3)CCC[C@]12C
inactive: [1] | [2] | [3] | [4]

O=C(O)c1ccccc1C(=O)Nc1ccc(S(=O)(=O)Nc2nccs2)cc1
inactive: [1] | [2] | [3] | [5] | [6]

Oc1cc(O)c(Cl)cc1Cl
inactive: [1] | [3] | [5] | [6]
active: [2] 64.5 µM

c1ccc2c(c1)CCc1ccccc1N2
inactive: [1] | [2] | [3] | [5] | [6] | PGR (gene 5241) [7] | [8] | [9] | PGR (gene 5241) [10] | [11] | [12]

CN1CCCCC1CCN1c2ccccc2Sc2ccc(S(C)=O)cc21 (configuration not stated)
inactive: [1] | [2] | [3] | [5] | [6]
